# VP16 counter: Gal4-VP16 reporter inhibition counter-screen; Drosophila S2 Gal4-VP16 UAS-luciferase, luminescence, 20 h; Potency, µM (top dose mostly 53.6 µM), inactives show at the highest dose activity, negative = inhibition, most hits filed as inhibitors; 3.5% of 310,000 active;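 note: Gal4-VP16 expression switched on by copper sulfate through the metallothionein promoter; potency is the fitted concentration of half-maximal effect; nearly all actives have a fitted effect of over 50% in size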
# DT40 TDP1 no CPT: qHTS for Inhibitors of human tyrosyl-DNA phosphodiesterase 1 (TDP1): qHTS in cells in absence of CPT | DT40 Tdp1-/- hTDP1 cells, no CPT, ATP luminescence, 48 h | Potency, µM (series often up to 46.2 µM), inactives show top-dose activity change, negative = growth inhibition, most hits filed as inhibitors | 15% of 420,000 active; note: potency is the fitted concentration of half-maximal effect; nearly all actives have a fitted effect of over 55% in size
#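 Growth of hTDP1-complemented DT40 Tdp1-knockout cells is measured by ATP luminescence after at least 48 hr compound exposure at 37 °C, with DMSO substituting for the 20 nM CPT used in the parallel screen.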
# RORg inh: inhibitors of mouse ROR gamma transcriptional activity. P51450. Drosophila S2 Gal4-RORgamma UAS-luciferase reporter, 20 h. Potency, µM (highest dose often 53.6 µM), for inactives: at the highest dose activity change, negative = inhibition, usual class: inhibitors. 5.4% of 310,000 active. AID 2551; note: potency is the fitted concentration of half-maximal effect; nearly all actives have a fitted effect of over 60% in size
# Target sequence (P51450 whole entry, looked up, the tested form may be a part): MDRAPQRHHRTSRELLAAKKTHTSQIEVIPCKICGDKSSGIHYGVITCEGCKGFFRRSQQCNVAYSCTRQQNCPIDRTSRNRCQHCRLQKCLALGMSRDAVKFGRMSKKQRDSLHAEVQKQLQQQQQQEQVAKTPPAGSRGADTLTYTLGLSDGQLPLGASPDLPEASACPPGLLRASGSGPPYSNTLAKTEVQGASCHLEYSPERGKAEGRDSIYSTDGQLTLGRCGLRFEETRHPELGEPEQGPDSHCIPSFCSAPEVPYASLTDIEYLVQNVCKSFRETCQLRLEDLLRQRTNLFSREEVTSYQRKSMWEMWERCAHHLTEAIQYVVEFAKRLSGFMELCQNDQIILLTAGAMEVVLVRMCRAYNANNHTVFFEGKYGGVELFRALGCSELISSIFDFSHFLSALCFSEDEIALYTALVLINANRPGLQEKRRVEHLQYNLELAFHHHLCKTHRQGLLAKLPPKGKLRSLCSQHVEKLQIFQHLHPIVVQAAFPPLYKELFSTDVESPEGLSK
#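 ROR gamma transcriptional activity was tracked as Gal4-UAS luciferase output in stably transfected Drosophila Schneider cells, with compound added 1 hr before 700 uM copper sulfate induction and a 20 hr ambient-temperature incubation.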
# ELG1 DNA repair: ELG1-dependent DNA repair inhibition. Potency, µM (doses to about 46.1 µM), without a hit: top-dose activity change, negative = inhibition, usual class: inhibitors. HEK293T ELG1-luciferase reporter, luminescence, 16 h; DNA damage induced by 5-fluorouridine. 2.3% of 330,000 active; note: potency is the fitted concentration of half-maximal effect; nearly all actives have a fitted effect of over 55% in size
#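 Quantitative HTS, concentration-response format. 2,000 cells/well co-treated with 5-fluorouridine and compound, 16 hr in 5% CO2 at 37 °C; ONE-Glo luminescence read after 30 min.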
# IL-1B inflam inh: inhibitors of inflammasome signaling (IL-1 beta secretion). activity change, % at 57.5 µM. 4.7% of 360,000 active. THP-1 LPS/ATP IL-1B secretion, AlphaLISA, 16 h; stronger effect = lower value; in the data active = activity change below about -50%; inconclusive = mostly about -30% to -49%
#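 Secreted IL-1B measured by AlphaLISA bead assay after 16 h compound exposure of THP-1 cells; compounds (final up to 57.5 uM) added 1 h before LPS (250 ng/mL) and ATP (1.25 mM) stimulation; lower signal means less secretion.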
# TDP1 cell CPT: growth inhibition of DT40 Tdp1-/-;hTDP1 cells with camptothecin (screen for TDP1 inhibitors); Potency, µM (doses to about 46.2 µM), without a hit: top-dose activity change, negative = growth inhibition, most hits filed as inhibitors; 12% of 420,000 active; AID 686979; chicken DT40 Tdp1-/-;hTDP1 cells + 20 nM CPT, ATP luminescence, 48 h; note: potency is the fitted concentration of half-maximal effect; nearly all actives have a fitted effect of over 55% in size
#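 Cell growth measured by CellTiter-Glo luminescence after a minimum 48 h, 37 C compound exposure with 20 nM CPT in Tdp1-knockout DT40 cells stably expressing hTDP1, seeded 400/well; qHTS titration format.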
# The depositor's hits bear a star; ? = inconclusive; . = no result given; [ ] = remark or other dose. The list is not random: actives were taken first. Their share in the collection is about 21%. Unless noted, calls come from the whole dose curve; as a rule, active = well fitted curve in the direction sought with a large enough effect; inconclusive = small, poorly fitted or top-dose-only effect, or another doubt; inactive = no such curve, though single readings can be large; an effect the other way counts as inactive or inconclusive. % is set by controls: 0 for no effect and ±100 for the full control effect.
SMILES,VP16 counter,DT40 TDP1 no CPT,RORg inh,ELG1 DNA repair,IL-1B inflam inh,TDP1 cell CPT
COc1cc2c(cc1OC)C(=S)NC(C)(C)C2,?,14.3%,20µM*,6.6%,-9.1,14.9%
O=C(NCCO)/C(=C\c1cccc([N+](=O)[O-])c1)NC(=O)c1cccs1,.,-0.7%,.,.,-0.5,3.9%
C/C(=N\NC(=O)c1ccc(N2CCCC2=O)cc1)c1ccc(O)cc1O,-0.4%,3.66µM*,18.5%,-13.1%,31.7,4.61µM*
Cc1ccccc1NC(=O)c1ccc(CN2CC(=O)N3CCCCC3C2=O)cc1 (configuration not stated),-8.5%,-9.5%,-24.7%,10.4%,4.2,3.3%
COc1cc(OC)nc(Nc2nc(C(N)Cc3ccc(C(F)(F)F)cc3)cs2)n1 (configuration not stated),.,?,.,.,-111.5*,?
CC(NC(=O)C1CCCN1C(=O)c1cccs1)c1ccc(Cl)cc1Cl (configuration not stated),.,-15.5%,.,.,16.7,-13.4%
O=C(NCc1cccnc1)/C(=C\c1ccc(-c2cccc(Cl)c2)o1)S(=O)(=O)c1ccccc1,12.6µM*,5.17µM*,?,16.4µM*,-104.8*,4.61µM*
OC(c1cc(F)cc(Cl)c1)c1ncc(-c2ccc3ccccc3c2)[nH]1 (configuration not stated),.,13µM*,.,.,4.6,18.4µM*
O=c1c2ccccc2c(C=Nc2ccc(S(=O)(=O)Nc3ncccn3)cc2)c(O)n1-c1cccc(Cl)c1,-0.8%,.,4.8%,4.3%,.,.
CC(=O)c1ccc(NC(=O)c2cnn(-c3cccc(F)c3)c2-n2cccc2)cc1,.,23.1µM*,.,.,.,?
CN1CCN(CCCNC(=O)c2ccc3nc(Cc4ccccc4)oc3c2)CC1,.,1.5%,.,.,.,5.0%
O=C(Nc1ccccc1)OC[C@@H]1C=CS(=O)(=O)N1Cc1ccc(Br)cc1,.,?,.,.,-68.1*,?
CCOc1cc(-c2ccc3c(c2)OCO3)cc(=O)c2c(C)oc(C)c12,1.0%,.,16.4%,-0.5%,.,.
CNC(=O)C(=O)NCCN1CCN(C(=O)c2ccc([N+](=O)[O-])cc2)CC1,-0.2%,0.1%,-3.6%,10.5%,2.4,-2.7%
CCOC(=O)c1c(-c2ccccc2)csc1NC(=O)c1nn(CC)cc1Br,-15.4%,?,0.6%,11.6µM*,-66.7*,?
CCOC(=O)n1c(=O)n(C)c2ccc(Br)cc21,-1.7%,?,-13.0%,37.3%,57.2,-26.9%
Cc1ccc(Cc2cnc(N3C(=N)SC(c4ccccc4)C3=O)s2)cc1 (configuration not stated),3.98µM*,16.4µM*,11.2µM*,?,0.0,16.4µM*
O=Cc1ccccc1-n1cccn1,-9.1%,9.0%,1.3%,0.2%,0.0,17.4%
COc1ccc(F)cc1C(=O)C1CCCN(Cc2cccn2-c2cccnc2)C1 (configuration not stated),-6.9%,20.6µM*,-11.3%,7.6%,11.8,?
Cc1ccc(S(=O)(=O)Nc2ccc3c(c2)C(=O)N([C@H](C)CO)C[C@H](C)[C@@H](CN(C)C(=O)NC2CCCCC2)OCCCC[C@@H](C)O3)cc1,.,13µM*,.,.,-8.7,20.6µM*
O=C(c1ccncc1)N1CCC[C@@]2(CCN(Cc3ccncc3)C2)C1,-2.3%,-5.8%,-6.6%,.,.,?
C[C@@H]1CCCCO[C@H](CN(C)Cc2ccc3c(c2)OCO3)[C@H](C)CN([C@@H](C)CO)C(=O)c2cc(NC(=O)c3ccccc3)ccc2O1,.,20.6µM*,.,.,-14.4,25.9µM*
CCc1cccc(NC(=O)c2cc(S(=O)(=O)N3CCCCCC3)cn2C)c1,.,-14.8%,.,.,.,-2.7%
Cc1ccc(NC(=O)c2cc(N3C(=O)C=CC3=O)ccc2N2CCOCC2)cc1,7.94µM*,2.31µM*,7.08µM*,4.4%,-62.8*,0.82µM*
CCN1C(=O)[C@H]2[C@@H](c3ccc(SC4CCCCC4)cc3)N3CCCC[C@@]3(C(=O)OC)[C@H]2C1=O,.,16.4µM*,.,13.6%,0.0,14.6µM*
SMILES,VP16 counter,DT40 TDP1 no CPT,RORg inh,ELG1 DNA repair,IL-1B inflam inh,TDP1 cell CPT
CC(C)(C)c1ccc(C(O)c2ncc(-c3ccccc3F)[nH]2)cc1 (configuration not stated),.,?,.,.,-8.9,?
CSc1nnc2c(n1)OC1(Nc3ccccc3-2)C(=O)Nc2ccccc21 (configuration not stated),-4.2%,16.4µM*,29.3%,2.9%,10.0,?
COc1ccccc1N1CCN(c2cc(=O)n(Cc3ccc(F)cc3)c(=O)[nH]2)CC1,-10.6%,4.61µM*,25.5%,-17.8%,32.4,3.66µM*
Fc1cccc(/C=N/Nc2nccnc2Cl)c1,3.7%,14.6µM*,-2.5%,?,0.0,11.6µM*
Cc1cc2c(n1-c1ccc(C(=O)NCCc3ccc(Cl)cc3)cc1)CCCC2,.,25.9µM*,.,.,.,?
Cc1ccc(NC(=O)C(c2ccccc2)c2ccccc2)nc1,4.4%,?,-5.6%,-3.6%,-8.5,20.6µM*
O=C(NCCc1ccccc1F)C1C(=O)Nc2ccccc2C(=O)N1C1CCCCC1 (configuration not stated),.,-10.3%,.,.,0.0,6.4%
Nc1ccc(S(=O)(=O)Nc2nc(-c3ccccc3)cc(-c3ccccc3O)n2)cc1,.,-16.0%,.,.,17.2,-23.6%
O=C1C2CC=CCC2C(=O)N1c1nccs1 (configuration not stated),.,-0.7%,.,.,10.2,2.3%
O=C(O)/C=C/c1ccc2c(c1)S(=O)(=O)N(C1CCCC1)[C@H]2CC(=O)O,.,-3.3%,.,.,.,-16.9%
CCCCOc1ccc(C2/C(=C(/O)c3ccc4c(c3)CC(C)O4)C(=O)C(=O)N2CCCN2CCOCC2)cc1OC (configuration not stated),-9.9%,?,-2.6%,-1.8%,4.8,?
COc1cc(OC)cc(-c2nnc(SCC(=O)N3CCCc4ccccc43)o2)c1,2.0%,20.6µM*,29.5%,?,-3.3,?
CCCCn1nnnc1C(c1ccccc1)N1CCN(c2cccc(C)c2C)CC1 (configuration not stated),.,16.4µM*,.,.,-15.3,?
Cn1c(/C(C#N)=C/c2ccc(O)cc2)nc2ccccc21,-10.2%,-16.3%,43.7%,?,-19.8,?
CC(C)c1nn2c(=O)cc(COC(=O)c3ccccc3NC(=O)COc3ccccc3)nc2s1,.,?,.,.,.,5.1%
Cc1ccc(/C(N)=N/OC(=O)N2c3ccccc3Sc3ccccc32)cc1,.,20.6µM*,.,.,-5.3,?

# Bioassay records from PubChem.
